Compound activity as filed in PubChem BioAssay.
Most compounds without a hit are left out; they make up all but 1.4% or so of the library.
3CLpro inhibitor – SARS-CoV 3CLpro protease inhibition | P0C6X7 | recombinant SARS-CoV 3CLpro, quenched FRET peptide cleavage | 0.14% of 290,000 active | inhibition, % at 6 µM | AID 1706; in the data active = inhibition above about 12%
BJeLR lethal – BJeLR cell viability loss | BJeLR (HRASV12) viability, CellTiter-Glo ATP luminescence, 48 h | inhibition, % (concentration not given with the values) | 0.17% of 300,000 active | AID 1554; in the data active = inhibition above about 50%
CCHFV vOTU inh – CCHFV vOTU protease inhibition | Pep-AMC fluorescence | inhibition, % at 11.5 µM | 0.55% of 370,000 active | AID 651958; in the data active = inhibition above about 30%
DUSP3 inh – DUSP3 (human) phosphatase inhibition. P51452. recombinant VHR phosphatase, pNPP absorbance. inhibition, % at 13.3 µM. 0.52% of 290,000 active. AID 1654; in the data active = inhibition above about 50%
Target sequence (P51452 whole entry, looked up): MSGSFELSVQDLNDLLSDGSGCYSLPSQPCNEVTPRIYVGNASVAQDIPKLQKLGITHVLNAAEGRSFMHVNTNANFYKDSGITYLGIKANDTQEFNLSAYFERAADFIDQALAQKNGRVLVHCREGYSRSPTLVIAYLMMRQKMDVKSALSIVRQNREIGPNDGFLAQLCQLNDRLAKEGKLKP
MazF activator – increases E. coli MazEF RNase cleavage of RNA | activation, % at 20 µM | FAM/BHQ RNA-DNA oligo cleavage fluorescence, 5 h | P0AE70 | 0.32% of 350,000 active; in the data active = activation above about 50%
Target sequence (P0AE70 whole entry, looked up): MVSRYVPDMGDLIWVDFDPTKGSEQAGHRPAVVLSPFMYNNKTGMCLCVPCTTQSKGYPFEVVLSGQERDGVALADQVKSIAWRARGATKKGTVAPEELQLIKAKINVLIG
Each line names hits and unclear results; the compound was inactive in the other large screens.

COc1ccc(-n2c(SCC(=O)Nc3ccc(OCc4ccccc4)cc3)nnc2-c2ccc(C)cc2)cc1	none (no result: 3CLpro inhibitor, BJeLR lethal, DUSP3 inh, MazF activator)
Cn1nnc2cc(C(=O)N3CCN(c4ccccn4)CC3)ccc21	DUSP3 inh 52.9
C=CCn1c(SCCN2CCOCC2)nc2c1c(=O)[nH]c(=O)n2C	none
CC(=O)c1cc(-c2cc(C(F)(F)F)cc(C(F)(F)F)c2)c(=O)n2c1CCC2	none (no result: 3CLpro inhibitor, BJeLR lethal, DUSP3 inh, MazF activator)
O=C(CSc1nc2ccccc2c(=O)n1Cc1ccco1)Nc1cccc(O)c1	MazF activator 58.9
CC(=O)Nc1nc2ncccn2c1-c1ccc(F)c(F)c1	none (no result: 3CLpro inhibitor, BJeLR lethal, DUSP3 inh, MazF activator)
CCOC(=O)Nc1nc(C)c(C(=O)c2ccc(Cl)cc2)s1	MazF activator 86
O=C(NCc1cccnc1)c1ccc(-c2cc3ccccc3oc2=O)cc1	BJeLR lethal 66.3
O=C(c1ccco1)N1CCN(c2cc(C(F)(F)F)nc3ncnn23)CC1	DUSP3 inh 51.7
COc1ccc(C(CC(=O)Nc2ncccc2C)N2Cc3ccccc3C2=O)cc1OC (stereo not drawn)	none
Cc1cc([N+](=O)[O-])c2[nH]c(C(=O)N/N=C/c3ccccc3C(=O)O)c(-c3ccccc3)c2c1	DUSP3 inh 90.3
Cc1csc(NC(=O)c2ccc(COc3cccc(F)c3)o2)n1	none (no result: 3CLpro inhibitor, BJeLR lethal, DUSP3 inh, MazF activator)
CC1(C)CC(=O)C2=C(C1)OC(N)=C(C#N)[C@@H]2c1ccccc1[N+](=O)[O-]	MazF activator 78
COc1ccc(NC(=O)CN(C)S(=O)(=O)c2ccc3[nH]c(=O)oc3c2)cc1	BJeLR lethal 56
COCCCN1C2=C(C(=O)CC(C)(C)C2)C(c2ccc(OC)c(OC)c2)C2=C1CC(C)(C)CC2=O	DUSP3 inh 51
CCc1ccc(C(=O)Nn2cnc3ccccc3c2=O)cc1	none
Cn1c(/C=C/c2ccccc2[N+](=O)[O-])nc2ccccc2c1=O	MazF activator 232.7
CCc1nccn1CCC(=O)N1CCCC(Nc2ccc(C(C)C)cc2)C1 (stereo not drawn)	none
CCc1ccccc1-c1cc(C(=O)OC)c2n(c1=O)CCC2	none (no result: 3CLpro inhibitor, BJeLR lethal, DUSP3 inh, MazF activator)
O=C(NC1CCCc2c1cnn2-c1ccc(F)cc1F)c1cnccn1 (stereo not drawn)	none
Cc1ccc2c(c1)C(=O)C(=O)N2CC1COc2ccccc2O1 (stereo not drawn)	none
O=C(Nc1ccccc1N1CCCC1)c1ccc(Br)o1	none
C/C(CCC(C)C)=N\NS(=O)(=O)c1ccc(C)c([N+](=O)[O-])c1	MazF activator 81.7
Cc1nn(-c2ccccc2)c(C)c1C=NNC(=O)CSc1nc2ccccc2n1C	none (no result: 3CLpro inhibitor, BJeLR lethal, DUSP3 inh, MazF activator)
CC(C)(C)c1ccc(C#C[C@@H]2C=C[C@H](O)[C@@H](COC(=O)Nc3ccccc3)O2)cc1	none (no result: 3CLpro inhibitor, BJeLR lethal, DUSP3 inh, MazF activator)
COc1ccc(-c2ccc(SC)nn2)cc1	BJeLR lethal 65.5
COC1OC(COC(=O)c2ccccc2)C(OC(=O)c2ccccc2)C1OC(=O)c1ccccc1 (stereo not drawn)	none (no result: DUSP3 inh)
COc1ccc(C)cc1CN1C(=O)c2ccccc2C1=O	DUSP3 inh 53.0
O=C1/C(=C/c2cccs2)CCC/C1=C\c1cccs1	none
Cc1c(C(=O)N/N=C/C(C)C)[nH]c2ccc([N+](=O)[O-])cc12	DUSP3 inh 55.6
Cc1csc(NC(=O)Cn2nc(C)c([N+](=O)[O-])c2C)n1	none
Cc1ccc(S(=O)(=O)N2C(=O)CCC2C(=O)N2CCCCC2)cc1 (stereo not drawn)	DUSP3 inh 52
CCN(CC)c1ccc(/C=N/NC(=O)c2ccc3nc[nH]c3c2)c(O)c1	BJeLR lethal 52.8 (no result: CCHFV vOTU inh)
CCc1c(C)sc(NC(=O)Cn2nc(C)c([N+](=O)[O-])c2C)c1C(N)=O	DUSP3 inh 53.0
O=C(CCN1CCCO1)NC1CCCc2c1cnn2-c1ccccc1F (stereo not drawn)	none
COc1ccc(C)cc1NS(=O)(=O)c1ccc(NC(=O)CN(c2cc([N+](=O)[O-])ccc2C)S(C)(=O)=O)cc1	BJeLR lethal 109
COc1cccc(N2C(N)=NC(N)=NC2(C)C)c1	BJeLR lethal 79
O=c1c2ccccc2nc2c3ccccc3c(NCc3ccccn3)nn12	DUSP3 inh 57 (no result: BJeLR lethal)
CC1=C(C(=O)N2CCOCC2)C(c2ccc(OC(F)F)cc2)NC(=S)N1c1ccccc1 (stereo not drawn)	DUSP3 inh 53
CN(C)c1ccc(/C=N/NC(=O)c2cnc3ccccc3c2)cc1	MazF activator 189.8
c1csc(-c2nnc(SCc3cccc4ccccc34)o2)c1	none (no result: 3CLpro inhibitor, BJeLR lethal, DUSP3 inh, MazF activator)
Cc1cccc(-c2cccc3c4c([nH]c23)[C@@H]2C[C@H](N(C)C(=O)c3ccccc3C)[C@H]([C@H](C)O)C(=O)N2CC4)c1	none (no result: 3CLpro inhibitor, BJeLR lethal, DUSP3 inh, MazF activator)
COC(=O)CSc1nnc(-c2cc(-c3ccccc3)n[nH]2)n1N	none (no result: 3CLpro inhibitor, BJeLR lethal, DUSP3 inh, MazF activator)
O=C(Nc1ccc(F)cc1)OCc1cn(Cc2c(F)cccc2F)nn1	none (no result: 3CLpro inhibitor, BJeLR lethal, DUSP3 inh, MazF activator)
CCOC(=O)[C@]12CCCC=C1N(Cc1ccc(OC)cc1)C(=O)[C@@H]2CC(=O)NCc1cccc(C(F)(F)F)c1	none (no result: 3CLpro inhibitor, BJeLR lethal, DUSP3 inh, MazF activator)
CN(Cc1ccccc1)C(=O)OCc1cn(Cc2ccccc2F)nn1	none (no result: 3CLpro inhibitor, BJeLR lethal, DUSP3 inh, MazF activator)
